# Bioassay records (PubChem BioAssay)
# TEAD-YAP block = TEAD-YAP interaction inhibition, primary screen, TEAD-YAP interaction inhibitor project, luminescence, HEK-TIYL cells; TEAD-Gal4/YAP UAS-luciferase luminescence; 1.4% of 640,000 active; AID 1259422, 2018; inhibition, % at 9.12 µM; in the data active = inhibition above about 32%;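 also: 0% = median of test compound wells and 100% = reference inhibitor wells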
# GPR151 ag = activators of human GPR151, primary screen, cell-based, PathHunter beta-arrestin, luminescence. G-protein coupled receptor 151 (Homo sapiens), Q8TDV0. PathHunter beta-arrestin GPR151 cells. activation, % at 11.2 µM. 1% of 650,000 active. AID 1508602, 2020; in the data active = activation above about 4.9%;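 also: 0% = median of compound wells and 100% = cells with positive control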
# MITF inh = MITF inhibitors, primary screen, biochemical, AlphaScreen, human; Microphthalmia-associated transcription factor (Homo sapiens), O75030; AlphaScreen MITF homodimerization, bead proximity signal; inhibition, % at 2.6 µM; 0.91% of 650,000 active; in the data active = inhibition above about 50%;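 also: 0% = vehicle wells with protein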
# FBW7 activator = FBW7 E3 ligase activators, primary screen, biochemical, AlphaScreen, human. AlphaScreen FBW7–phospho-cyclin E peptide binding, activator screen. normalized activity (activation), % at 26.1 µM. 0.13% of 650,000 active; in the data active = normalized activity above about 1.9%;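 also: purified mutant Fbw7 with reduced substrate affinity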
# Target sequence (Q969H0 whole entry, looked up): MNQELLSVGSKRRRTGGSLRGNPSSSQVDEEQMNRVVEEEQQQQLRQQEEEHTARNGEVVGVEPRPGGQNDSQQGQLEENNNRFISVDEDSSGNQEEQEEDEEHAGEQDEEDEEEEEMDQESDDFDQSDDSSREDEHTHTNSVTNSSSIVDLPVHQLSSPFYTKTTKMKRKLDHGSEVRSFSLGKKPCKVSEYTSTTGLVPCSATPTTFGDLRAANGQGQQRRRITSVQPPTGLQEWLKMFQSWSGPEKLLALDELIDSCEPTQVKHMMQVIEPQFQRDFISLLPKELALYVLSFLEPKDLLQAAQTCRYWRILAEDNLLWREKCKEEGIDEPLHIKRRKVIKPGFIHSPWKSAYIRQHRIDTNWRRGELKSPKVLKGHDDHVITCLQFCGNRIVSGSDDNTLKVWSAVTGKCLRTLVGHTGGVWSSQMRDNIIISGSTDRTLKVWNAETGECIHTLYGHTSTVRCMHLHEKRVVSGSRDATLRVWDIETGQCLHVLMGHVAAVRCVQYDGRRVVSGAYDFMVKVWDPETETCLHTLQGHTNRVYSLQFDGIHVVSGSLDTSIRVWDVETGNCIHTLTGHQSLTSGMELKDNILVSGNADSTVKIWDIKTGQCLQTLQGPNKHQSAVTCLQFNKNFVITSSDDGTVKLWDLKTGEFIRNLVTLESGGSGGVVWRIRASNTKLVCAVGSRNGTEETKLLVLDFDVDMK
# An asterisk follows results filed as active. Hits are enriched below; roughly 3.5% of the tested compounds scored in any of these assays.
SMILES,TEAD-YAP block,GPR151 ag,MITF inh,FBW7 activator
CC(=O)c1cccc(NC(=O)/C(=C/c2ccc([N+](=O)[O-])cc2)NC(=O)c2cccc(C)c2)c1,-4.8,-0.7,-1.0,0.0
O=C(NCCO)C(=O)NCC(c1ccco1)S(=O)(=O)c1ccc(Cl)cc1 (stereo not given),-3.2,0.8,3.8,0.1
CN(C)Cc1c(C(=O)N/N=C/c2ccc(O)cc2O)nnn1-c1nonc1N,24.4,-0.2,14.6,-0.6
Cc1onc(-c2ccccc2Cl)c1C(=O)Nc1c2c(nn1-c1ccc(Oc3ccccc3)cc1)CSC2,-4.6,1.4,0.6,0.0
COc1ccccc1C1C(C#N)=C(N)Oc2cc3ccccc3cc21 (stereo not given),36.9*,0.3,4.1,-0.1
CCN(CC)c1ccc(NC(=O)CNCCN2CCOCC2)c(C)c1,2.2,1.7,60.6*,-0.1
CC(=O)Nc1ccc(NC(=O)CSc2n[nH]c(-c3ccccc3)n2)cc1,16.4,-2.0,3.1,-0.2
CSc1ccc(C2N=C(c3ccccc3)NO2)cc1 (stereo not given),-59.6,0.2,1.4,0.0
O=[N+]([O-])c1cccc(/C=N/NC2=Nc3cccc4cccc2c34)c1,-34.7,-0.9,15.0,-0.2
COc1ccc(S(=O)(=O)N2CCN(C3CCCCCCC3)CC2)cc1,1.0,0.0,31.5,0.1
C=CCn1c(Cl)c(/C=N/NC(=O)OCC)s/c1=N\S(=O)(=O)c1cccs1,45.2*,4.4,8.5,0.6
CN(C)CCCNS(=O)(=O)c1ccc2c(c1)C(=O)c1cc(S(=O)(=O)NCCCN(C)C)ccc1-2,6.4,-1.0,0.9,-0.2
CCOc1ccccc1CN1CCc2nnc(CCNC(=O)c3ccc(OC)cc3)n2CC1,-4.2,-1.1,6.9,0.2
COc1ccc(CNc2c(C)c(C)nc3ncnn23)cc1,26.3,0.7,11.9,0.0
Cc1noc(C)c1C(=O)N1CCC(c2[nH]ncc2-c2ccncc2)CC1,8.6,0.1,3.8,-0.1
O=S(=O)(NC1CCCC1)c1cccc(-c2nnc(-c3ccccc3)o2)c1,32.6*,-0.8,8.9,0.5
O=C(COC(=O)c1ccc2ccccc2n1)c1ccccc1,0.6,0.5,-0.8,-0.2
COc1cc(Nc2nc3ccc(C)cc3n3cnnc23)cc(OC)c1OC,33.9*,0.9,19.9,0.0
CN(C)CCNS(=O)(=O)c1ccc(Sc2nnnn2-c2ccccc2)c([N+](=O)[O-])c1,83.6*,0.8,-0.1,-0.1
CCS(=O)(=O)c1ncc(Cl)c(C(=O)Nc2ccc(OC)c(Cl)c2)n1,49.7*,-1.8,15.6,0.7
CN1CCC(N(C)Cc2cccc(Cl)c2Cl)CC1,0.0,1.6,11.8,-0.1
CC(C)(C)c1ccc(C(=O)Nc2cccc(C(=O)O)c2)cc1,83.6*,-7.5,9.4,0.2
CC(=O)NC1=NN(C(C)=O)C(C)(c2ccc(F)cc2)S1 (stereo not given),37.2*,0.0,11.3,0.5
O=C1CCC(CCNCc2cccnc2)N1CC1(c2ccccc2)CCOCC1 (stereo not given),0.1,0.4,0.8,0.1
CC1Cc2ccccc2N1CC(=O)Nc1sc2c(c1C(N)=O)CCC2 (stereo not given),7.1,2.0,0.5,0.0
SMILES,TEAD-YAP block,GPR151 ag,MITF inh,FBW7 activator
COc1cc(C=O)ccc1OC(=O)c1ccccc1F,3.8,0.1,-8.8,0.0
CCOc1ccccc1NC(=O)CSc1nnc(-c2ccc(OC)cc2)n1-n1cccc1,41.1*,-0.4,-6.8,-0.1
CCn1c(=O)n(CC(=O)NCCN2CCOCC2)c(=O)c2ccccc21,-3.4,2.7,-2.3,-0.1
CCc1ccc(C(Nc2ccccn2)c2ccc3ccc(C)nc3c2O)cc1 (stereo not given),22.5,3.0,21.9,0.1
CC1=CC2=NC(=O)/C(=C\c3cc(C)n(-c4cc(C)cc(C)c4)c3C)C(=N)N2O1,55.0*,0.7,4.3,0.0
O=[N+]([O-])c1ccc(O)c(/C=N/Nc2ccc(Cl)nn2)c1,46.4*,0.5,-11.1,-0.1
Cc1cc(C)n2nc(SCCCF)nc2n1,-3.8,1.2,11.2,0.7
O=C(CSCC(=O)Nc1ccccc1)N/N=C/c1c(O)ccc2ccccc12,73.9*,-1.5,-51.4,-0.1
N#CC1=C(N)Oc2c(ccc3cccnc23)C1c1ccccc1Cl (stereo not given),17.2,-2.1,2.7,-1.0
Cc1cccc(NS(=O)(=O)c2cc(Br)cc3c2N(C(=O)C2CC2)CC3)c1,70.9*,1.4,0.2,0.0
COc1cc2nc(N(C)C)nc(N)c2cc1OC,60.5*,-0.2,17.3,0.0
CC(C)n1cnc2c(NCc3nc4ccccc4[nH]3)nc(N3CCN(Cc4ccc5c(c4)OCO5)CC3)nc21,68.2*,-0.2,8.5,-0.1
COc1ccc(Cl)cc1NC(=O)CSc1nc2c(c(=O)n1C)SC(C)C2 (stereo not given),-1.1,-1.0,23.9,1.2
COc1ccc(C(NC(C)=O)c2c(OC(C)=O)ccc3ccccc23)cc1 (stereo not given),62.4*,-0.4,15.4,0.8
COc1ccc(CN2CCC(N3CCCCC3)CC2)cc1OC,7.2,-0.5,38.2,-0.1
O=C1c2ccc([N+](=O)[O-])cc2C(=O)N1CCCCN1C(=O)c2ccc([N+](=O)[O-])cc2C1=O,0.8,1.9,-0.5,-0.1
COc1ccc(-c2nc(-c3ccccn3)no2)cc1,96.6*,-11.6,-5.7,-0.1
CCOc1ccc(/C=C2\SC(=S)N(CCCC(=O)O)C2=O)cc1,79.2*,-0.5,1.7,-0.4
N#CC1=C(N)Oc2cc(N)ccc2C1c1cccc([N+](=O)[O-])c1 (stereo not given),40.4*,1.4,-2.2,0.3
CC(=O)N(C1=C(N(C)C)C(=O)c2ccccc2C1=O)c1cccc(Cl)c1,92.9*,-4.6,24.0,-0.5
N#CC1CCCc2c1[nH]c1ccc(Cl)cc21 (stereo not given),38.9*,2.2,-1.1,-0.4
O=C1NC(=O)N(c2ccc(F)cc2)C(=O)/C1=C\c1ccc(SCc2ccco2)o1,11.6,0.8,86.7*,-1.0
COc1ccc(CNc2ccc(C(=O)Nc3cccc(OC)c3)cc2[N+](=O)[O-])cc1,51.7*,-0.8,5.2,-0.2
O=S(=O)(Nc1ccccn1)c1cccc(S(=O)(=O)c2ccccc2)c1,4.0,0.2,14.9,0.1
N#Cc1c(NC(=O)Cc2ccccc2)sc2c1CCC2,-20.3,2.3,4.5,0.0
SMILES,TEAD-YAP block,GPR151 ag,MITF inh,FBW7 activator
COc1ccc(-c2nc(C)cc(N)n2)cc1,-33.0,2.9,7.9,0.3
COc1cccc(-n2c(C)cc(/C=C3/C(=N)N4OC(C)=CC4=NC3=O)c2C)c1,56.8*,-1.0,1.8,0.0
COC(=O)c1c2c(n3cc4ccccc4cc13)C(=O)c1ccccc1C2=O,-4.7,0.5,87.0*,0.1
Cc1ccc2c(c1)C(=Nc1ccc(I)cc1)C(=O)N2,-8.5,-0.8,20.9,2.1*
Cc1sc(NC(=O)c2cccnc2)nc1-c1ccc2c(c1)CCN2C(=O)CC(C)(C)C,-0.2,-1.4,26.3,0.1
COc1ccc(C=O)cc1OC(=O)c1ccc(F)cc1,4.8,-0.1,-0.4,0.2
CCOc1ccc(Nc2cc(C)nc3ccc(OC)cc23)cc1,11.6,0.5,10.6,0.1
